From PubChem BioAssay (NCI)
About 79,000 compounds went through this panel and 15% of them were active in at least one assay; those are over-represented in the sample as a whole. Unmarked numbers belong to inactive results. Active and inactive are the calls of the source. Cut-off read from the data, not from the text of the source: active = growth inhibition above about 70%; inactive = the rest.

assay: NCI Yeast Anticancer Drug Screen. Data for the mlh1 strain (AID 171);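 note: 0% = growth of vehicle-treated control cultures of the same strain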; settings: S. cerevisiae mlh1 strain growth inhibition; at 11.0 µM; stronger effect = higher value
In short: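 Measured: yeast growth. Reference: vehicle-treated controls. Organism: strain with a defined alteration affecting DNA damage repair or cell cycle control, treated with compound.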

**Q.** With `CN(C)C[C@H]1CC[C@@H](CN(C)C)C1=O` as the compound, how does the growth inhibition read?
**A.** The growth inhibition was 24%.

**Q.** With `COC(=O)CCNc1c2ccccc2nc2cccc([N+](=O)[O-])c12` as the compound, how does the growth inhibition read?
**A.** The growth inhibition was 95% (active).

**Q.** For `CC(/C=C/c1ccc2c(c1)OCO2)[N+](=O)[O-]` (stereo unspecified), which growth inhibition is on record?
**A.** The growth inhibition was 99% (active).

**Q.** For `CCOC(=O)c1cnc2c(C(F)(F)F)cccc2c1N=[N+]=[N-]`, which growth inhibition is on record?
**A.** The growth inhibition was -1%.

**Q.** Which growth inhibition does the source give for `CCCCCCCCNC(=O)C1=C(C)NC(C)=C(C(=O)NCCCCCCCC)C1` here?
**A.** Its growth inhibition is 0%.

**Q.** Which growth inhibition does the source give for `Nc1ccccc1CC(O)C(=O)O` (stereo unspecified) here?
**A.** The growth inhibition was 29%.

**Q.** For `CN(C)c1ccc(Sc2ccc3nc(N)nc(N)c3c2)cc1`, which growth inhibition is on record?
**A.** Its growth inhibition is -16%.

**Q.** For `CC(C)C1=CCC2C(=C1)CCC1C(C)(C(=O)O)CCCC21C` (stereo unspecified) (tested in a mixture with another compound), which growth inhibition is on record?
**A.** The growth inhibition was 6%.

**Q.** Which growth inhibition does the source give for `CSC(=S)Nc1cc(C)ccn1` here?
**A.** Its growth inhibition is 54%.

**Q.** With `CC(C)c1cc(C(C)C)c(O)c(C([O-])[O-])c1.CC(C)c1cc(C(C)C)c(O)c(C([O-])[O-])c1.CC(C)c1cc(C(C)C)c(O)c(C([OH2+])[OH2+])c1.CC(C)c1cc(C(C)C)c(O)c(C([OH2+])[OH2+])c1.[Cu+2].[Cu+2].[OH3+].[OH3+]` as the compound, how does the growth inhibition read?
**A.** The growth inhibition was 29%.

**Q.** Which growth inhibition does the source give for `Cc1cc(I)ccc1N` here?
**A.** Its growth inhibition is 10%.

**Q.** For `O=Cc1cccc2ccc3ccccc3c12`, which growth inhibition is on record?
**A.** The growth inhibition was -2%.

**Q.** With `O=[N+]([O-])CC(SCc1ccccc1)c1ccc2c(c1)OCO2` (stereo unspecified) as the compound, how does the growth inhibition read?
**A.** Its growth inhibition is 94% (active).

**Q.** With `CCCCCCCCCCCCCC[N+](C)(CC(=O)[O-])Cc1ccccc1` (stereo unspecified) as the compound, how does the growth inhibition read?
**A.** Its growth inhibition is 99% (active).

**Q.** For `CC1=NN(c2cccc(Cl)c2)C(=O)C1`, which growth inhibition is on record?
**A.** The growth inhibition was -16%.

**Q.** For `CC(=O)OCc1ccc(O)c(C=O)c1`, which growth inhibition is on record?
**A.** Its growth inhibition is -5%.

**Q.** Which growth inhibition does the source give for `Cc1nc(-[n+]2nc(-c3ccncc3)nn2-c2ccccc2)sc1C` here?
**A.** The growth inhibition was 7%.

**Q.** For `C(CCSC1=NCCN1)CSC1=NCCN1` (tested in a mixture with another compound), which growth inhibition is on record?
**A.** Its growth inhibition is 83% (active).

**Q.** Which growth inhibition does the source give for `S=c1[nH]nc(Nc2ccc(Cl)cc2)s1` here?
**A.** The growth inhibition was -4%.

**Q.** Which growth inhibition does the source give for `Brc1ccc(-c2cc3c(cc2C2SCCS2)OCO3)cc1` here?
**A.** The growth inhibition was -28%.

**Q.** Which growth inhibition does the source give for `C[CH2][Sn]([CH2]C)([O]C(=O)C(OC(C)=O)c1ccccc1)[O]C(=O)C(OC(C)=O)c1ccccc1` (stereo unspecified) here?
**A.** The growth inhibition was 4%.

**Q.** For `Cc1ccc2ccc(O)cc2c1`, which growth inhibition is on record?
**A.** Its growth inhibition is -27%.

same assay, conditions: S. cerevisiae mlh1 strain growth inhibition; at 33.0 µM; stronger effect = higher value

**Q.** For `CN(C)C[C@H]1CC[C@@H](CN(C)C)C1=O`, which growth inhibition is on record?
**A.** Its growth inhibition is 36%.

**Q.** With `COC(=O)CCNc1c2ccccc2nc2cccc([N+](=O)[O-])c12` as the compound, how does the growth inhibition read?
**A.** The growth inhibition was 96% (active).

**Q.** Which growth inhibition does the source give for `CC(/C=C/c1ccc2c(c1)OCO2)[N+](=O)[O-]` (stereo unspecified) here?
**A.** Its growth inhibition is 99% (active).

**Q.** For `CCOC(=O)c1cnc2c(C(F)(F)F)cccc2c1N=[N+]=[N-]`, which growth inhibition is on record?
**A.** Its growth inhibition is 56%.

**Q.** With `CCCCCCCCNC(=O)C1=C(C)NC(C)=C(C(=O)NCCCCCCCC)C1` as the compound, how does the growth inhibition read?
**A.** The growth inhibition was 2%.

**Q.** With `Nc1ccccc1CC(O)C(=O)O` (stereo unspecified) as the compound, how does the growth inhibition read?
**A.** Its growth inhibition is 92% (active).

**Q.** With `CN(C)c1ccc(Sc2ccc3nc(N)nc(N)c3c2)cc1` as the compound, how does the growth inhibition read?
**A.** The growth inhibition was -9%.

**Q.** For `CC(C)C1=CCC2C(=C1)CCC1C(C)(C(=O)O)CCCC21C` (stereo unspecified) (tested in a mixture with another compound), which growth inhibition is on record?
**A.** Its growth inhibition is 43%.

**Q.** With `CSC(=S)Nc1cc(C)ccn1` as the compound, how does the growth inhibition read?
**A.** The growth inhibition was 51%.

**Q.** For `CC(C)c1cc(C(C)C)c(O)c(C([O-])[O-])c1.CC(C)c1cc(C(C)C)c(O)c(C([O-])[O-])c1.CC(C)c1cc(C(C)C)c(O)c(C([OH2+])[OH2+])c1.CC(C)c1cc(C(C)C)c(O)c(C([OH2+])[OH2+])c1.[Cu+2].[Cu+2].[OH3+].[OH3+]`, which growth inhibition is on record?
**A.** Its growth inhibition is 60%.

**Q.** With `Cc1cc(I)ccc1N` as the compound, how does the growth inhibition read?
**A.** The growth inhibition was 89% (active).

**Q.** With `O=Cc1cccc2ccc3ccccc3c12` as the compound, how does the growth inhibition read?
**A.** The growth inhibition was 63%.

**Q.** For `O=[N+]([O-])CC(SCc1ccccc1)c1ccc2c(c1)OCO2` (stereo unspecified), which growth inhibition is on record?
**A.** The growth inhibition was 98% (active).

**Q.** Which growth inhibition does the source give for `CCCCCCCCCCCCCC[N+](C)(CC(=O)[O-])Cc1ccccc1` (stereo unspecified) here?
**A.** Its growth inhibition is 99% (active).

**Q.** With `CC1=NN(c2cccc(Cl)c2)C(=O)C1` as the compound, how does the growth inhibition read?
**A.** The growth inhibition was 2%.

**Q.** With `CC(=O)OCc1ccc(O)c(C=O)c1` as the compound, how does the growth inhibition read?
**A.** Its growth inhibition is 24%.

**Q.** Which growth inhibition does the source give for `Cc1nc(-[n+]2nc(-c3ccncc3)nn2-c2ccccc2)sc1C` here?
**A.** The growth inhibition was 58%.

**Q.** For `C(CCSC1=NCCN1)CSC1=NCCN1` (tested in a mixture with another compound), which growth inhibition is on record?
**A.** Its growth inhibition is 99% (active).

**Q.** With `S=c1[nH]nc(Nc2ccc(Cl)cc2)s1` as the compound, how does the growth inhibition read?
**A.** The growth inhibition was 8%.

**Q.** With `Brc1ccc(-c2cc3c(cc2C2SCCS2)OCO3)cc1` as the compound, how does the growth inhibition read?
**A.** Its growth inhibition is 18%.

**Q.** With `C[CH2][Sn]([CH2]C)([O]C(=O)C(OC(C)=O)c1ccccc1)[O]C(=O)C(OC(C)=O)c1ccccc1` (stereo unspecified) as the compound, how does the growth inhibition read?
**A.** The growth inhibition was 47%.

**Q.** Which growth inhibition does the source give for `Cc1ccc2ccc(O)cc2c1` here?
**A.** The growth inhibition was -24%.

same assay, conditions: S. cerevisiae mlh1 strain growth inhibition; at 100.0 µM; stronger effect = higher value

**Q.** For `CN(C)C[C@H]1CC[C@@H](CN(C)C)C1=O`, which growth inhibition is on record?
**A.** The growth inhibition was 29%.

**Q.** With `COC(=O)CCNc1c2ccccc2nc2cccc([N+](=O)[O-])c12` as the compound, how does the growth inhibition read?
**A.** Its growth inhibition is 97% (active).

**Q.** Which growth inhibition does the source give for `CC(/C=C/c1ccc2c(c1)OCO2)[N+](=O)[O-]` (stereo unspecified) here?
**A.** The growth inhibition was 99% (active).

**Q.** Which growth inhibition does the source give for `CCOC(=O)c1cnc2c(C(F)(F)F)cccc2c1N=[N+]=[N-]` here?
**A.** The growth inhibition was 98% (active).

**Q.** For `CCCCCCCCNC(=O)C1=C(C)NC(C)=C(C(=O)NCCCCCCCC)C1`, which growth inhibition is on record?
**A.** The growth inhibition was 8%.

**Q.** With `Nc1ccccc1CC(O)C(=O)O` (stereo unspecified) as the compound, how does the growth inhibition read?
**A.** The growth inhibition was 97% (active).

**Q.** For `CN(C)c1ccc(Sc2ccc3nc(N)nc(N)c3c2)cc1`, which growth inhibition is on record?
**A.** The growth inhibition was 18%.

**Q.** For `CC(C)C1=CCC2C(=C1)CCC1C(C)(C(=O)O)CCCC21C` (stereo unspecified) (tested in a mixture with another compound), which growth inhibition is on record?
**A.** The growth inhibition was 96% (active).

**Q.** Which growth inhibition does the source give for `CSC(=S)Nc1cc(C)ccn1` here?
**A.** Its growth inhibition is 85% (active).

**Q.** For `CC(C)c1cc(C(C)C)c(O)c(C([O-])[O-])c1.CC(C)c1cc(C(C)C)c(O)c(C([O-])[O-])c1.CC(C)c1cc(C(C)C)c(O)c(C([OH2+])[OH2+])c1.CC(C)c1cc(C(C)C)c(O)c(C([OH2+])[OH2+])c1.[Cu+2].[Cu+2].[OH3+].[OH3+]`, which growth inhibition is on record?
**A.** Its growth inhibition is 93% (active).

**Q.** For `Cc1cc(I)ccc1N`, which growth inhibition is on record?
**A.** Its growth inhibition is 92% (active).

**Q.** Which growth inhibition does the source give for `O=Cc1cccc2ccc3ccccc3c12` here?
**A.** The growth inhibition was 98% (active).

**Q.** For `O=[N+]([O-])CC(SCc1ccccc1)c1ccc2c(c1)OCO2` (stereo unspecified), which growth inhibition is on record?
**A.** The growth inhibition was 97% (active).

**Q.** For `CCCCCCCCCCCCCC[N+](C)(CC(=O)[O-])Cc1ccccc1` (stereo unspecified), which growth inhibition is on record?
**A.** The growth inhibition was 99% (active).

**Q.** For `CC1=NN(c2cccc(Cl)c2)C(=O)C1`, which growth inhibition is on record?
**A.** The growth inhibition was 56%.

**Q.** With `CC(=O)OCc1ccc(O)c(C=O)c1` as the compound, how does the growth inhibition read?
**A.** The growth inhibition was 30%.

**Q.** For `Cc1nc(-[n+]2nc(-c3ccncc3)nn2-c2ccccc2)sc1C`, which growth inhibition is on record?
**A.** The growth inhibition was 72% (active).

**Q.** For `C(CCSC1=NCCN1)CSC1=NCCN1` (tested in a mixture with another compound), which growth inhibition is on record?
**A.** Its growth inhibition is 98% (active).

**Q.** Which growth inhibition does the source give for `S=c1[nH]nc(Nc2ccc(Cl)cc2)s1` here?
**A.** The growth inhibition was 61%.

**Q.** With `Brc1ccc(-c2cc3c(cc2C2SCCS2)OCO3)cc1` as the compound, how does the growth inhibition read?
**A.** The growth inhibition was 63%.

**Q.** With `C[CH2][Sn]([CH2]C)([O]C(=O)C(OC(C)=O)c1ccccc1)[O]C(=O)C(OC(C)=O)c1ccccc1` (stereo unspecified) as the compound, how does the growth inhibition read?
**A.** Its growth inhibition is 93% (active).

**Q.** With `Cc1ccc2ccc(O)cc2c1` as the compound, how does the growth inhibition read?
**A.** The growth inhibition was 68%.
